We go through ten compounds from PubChem BioAssay (NCATS).

Results filed as inconclusive are left out. The source made the active and inactive calls. Unless noted, calls come from the whole dose curve; as a rule, active = well fitted curve in the direction sought with a large enough effect; inconclusive = small, poorly fitted or top-dose-only effect, or another doubt; inactive = no such curve, though single readings can be large; an effect the other way counts as inactive or inconclusive.

The nature of assay [1]: qHTS Validation Assay to Find Inhibitors of Chronic Active B-Cell Receptor Signaling (AID 485345; active = well fitted curve in the direction sought with a large enough effect in the main read-out, with a control signal flat, not every such curve was filed as active;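 note: 0% = untreated basal cells and 100% = 10 µM MG-132 proteasome inhibitor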). In a few lines: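 TMD8 ABC-DLBCL cells stably carrying doxycycline-inducible IkappaBalpha–green luciferase fusion plus unfused red luciferase; compounds 46 uM to 3 nM, 4 h at 37C with doxycycline. Corrected green/red luminescence ratio normalized to 10 uM MG-132 and basal cell wells; curves fitted.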
In general terms: Quantitative high-throughput screening tests each substance at several concentrations.

The target of assay [2] is Beta-2 adrenergic receptor (Homo sapiens) (UniProt P07550). The assay can be described thus: qHTS validation assay of beta-arrestin-biased ligands of beta2-adrenergic receptor (AID 485366). Note: 0% is about no effect. In a few lines:
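Agonist activity is measured as luciferase luminescence downstream of beta-arrestin recruitment to recombinant beta2-AR in Tango cells. Exposure lasts 18 hr at 37 degrees C, and curves are categorized by r2, response size and activity.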

The target in assay [3] is ATP-dependent 6-phosphofructokinase (Trypanosoma brucei brucei) (UniProt O15648). The assay can be described thus: qHTS Validation Assay to Find Inhibitors of T. brucei phosphofructokinase (AID 485368). The note with it: outcome: dose series up to 57.5 µM. In a few lines:
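Inhibition derived from concentration-response curves of luminescence, ranked by r2, response size and curve class; the underlying reaction used 1.25 nM PFK, 0.1 mM ATP and 0.5 mM F6P, 45 min, room temperature.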

Assay [4] is described as follows: Quantitative high throughput screen for delayed death inhibitors of the malarial parasite plastid, 96 hour incubation (AID 488745).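 Note: luciferase-expressing P. falciparum in erythrocytes at 2% hematocrit and 0.1% parasitemia; series mostly up to about 29 µM; % is set by controls: 0 for no effect and ±100 for the full control effect; nearly all actives have a fitted effect of over 70% in size.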 In outline:
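Readout is firefly luciferase luminescence from an integrated reporter in P. falciparum; lower signal marks inhibited growth. Cultures at 2% hematocrit and 0.1% parasitemia were treated with compound across two generations (96 h, 37 C, 5% CO2).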

Assay [5] is described as follows: Quantitative high throughput screen for delayed death inhibitors of the malarial parasite plastid, 48 hour incubation (AID 488752). Note: % is set by controls: 0 for no effect and ±100 for the full control effect; nearly all actives have a fitted effect of over 65% in size. In outline:
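First, compound was pinned into RPMI 1640 medium containing 0.5% Albumax. Next, reporter-parasite-infected erythrocytes were added to 2% hematocrit and 0.1% parasitemia. After 48 h at 37 C under 5% CO2, luciferase detection reagent was added and luminescence read.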

Assay [6] concerns the target Thioredoxin reductase 1, cytoplasmic (Rattus norvegicus) (UniProt O89049). Kind of assay: qHTS Assay for Substrates of Mammalian Selenoprotein Thioredoxin Reductase 1 (TrxR1) (AID 488772).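 Note: a drop in NADPH fluorescence below the no-compound background marks a TrxR1 substrate.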 Note: potency is the fitted concentration of half-maximal effect. In outline: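 In this dual-purpose format, potential substrates are identified from the first fluorescence read after selenite addition, not from the 8-minute delta. Rat enzyme is preincubated with NADPH and then with compound at ~22 deg C.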

The target is the same in assay [7]. The assay can be described thus: qHTS Assay for Inhibitors of Mammalian Selenoprotein Thioredoxin Reductase 1 (TrxR1) (AID 488773).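 Note: drop in NADPH fluorescence over an 8 min run after selenite addition; series mostly up to about 57 µM; % is set by controls: 0 for no effect and ±100 for the full control effect; nearly all actives have a fitted effect of over 40% in size.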 The note with it: Potency: inhibition. In a few lines: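 Inhibition is scored from the loss of NADPH fluorescence between first and last reads of an 8-min kinetic run. Selenite (400 uM) was the substrate, added after 15 min compound preincubation at room temperature.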

Assay [8] deals with Methanococcus maripaludis chaperonin (MmCpn) (UniProt Q6LX38). Kind of assay: High-Throughput Screening for Modulators of Cytosolic Chaperonin Activity: MmCpn Primary Screen (AID 488978).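 Note: 50 nM MmCpn enzyme hydrolysing 30 µM ATP at 37 °C; 0% is about no effect.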 In outline:
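ATPase activity of 50 nM MmCpn was assayed with 30 uM ATP, 10 minutes at 37C, after a 5 min compound preincubation at room temperature. ADP production was read as HTRF emission at 590 and 665 nm.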

The target of assay [9] is Transient receptor potential cation channel subfamily V member 1 (Homo sapiens) (UniProt Q8NER1). Kind of assay: HTS Assay for Compounds that Act as Enhancers of the Vanilloid Receptor 1 (AID 488979). Note: 0% is about no effect. In outline:
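TRPV1 cells loaded with Fluo-8 calcium dye; compound added and Ca2+ signal (ex 480/em 520 nm) followed 3 min, then capsaicin at EC20 added and read 2 more min to detect enhancement.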

Assay [10] has as its target D(1A) dopamine receptor (Homo sapiens) (UniProt P21728). Kind of assay: HTS Assay for Allosteric Agonists of the Human D1 Dopamine Receptor: Primary Screen for Agonists (AID 488981). Note: 0% is about no effect. In a few lines: (§1)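 Tetracycline-induced HEK293 Trex D1 cells with forced coupling to calcium, loaded with no-wash calcium dye; kinetic fluorescence read 180 s after compound addition for agonism, then a further 180 s after an EC20 dopamine challenge for potentiation.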

The target is the same in assay [11]. Kind of assay: HTS Assay for Allosteric Agonists of the Human D1 Dopamine Receptor: Primary Screen for Potentiators (AID 488982). Note: 0% is about no effect. In a few lines:
as §1

The target in assay [12] is ATP-dependent 6-phosphofructokinase (Trypanosoma brucei brucei) (UniProt O15648). Kind of assay: qHTS Assay to Find Inhibitors of T. brucei phosphofructokinase: hit validation (AID 492961). Note: series mostly up to about 51 µM; % is set by controls: 0 for no effect and ±100 for the full control effect. In a few lines: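 Luminescence from ADP-Glo reports ADP generated as T. brucei PFK (1.25 nM) phosphorylates 0.5 mM fructose-6-phosphate using 0.1 mM ATP. Reactions ran 45 min at room temperature, pH 8.0.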
Chain of ATP-dependent 6-phosphofructokinase (Trypanosoma brucei brucei) (O15648 whole entry, looked up): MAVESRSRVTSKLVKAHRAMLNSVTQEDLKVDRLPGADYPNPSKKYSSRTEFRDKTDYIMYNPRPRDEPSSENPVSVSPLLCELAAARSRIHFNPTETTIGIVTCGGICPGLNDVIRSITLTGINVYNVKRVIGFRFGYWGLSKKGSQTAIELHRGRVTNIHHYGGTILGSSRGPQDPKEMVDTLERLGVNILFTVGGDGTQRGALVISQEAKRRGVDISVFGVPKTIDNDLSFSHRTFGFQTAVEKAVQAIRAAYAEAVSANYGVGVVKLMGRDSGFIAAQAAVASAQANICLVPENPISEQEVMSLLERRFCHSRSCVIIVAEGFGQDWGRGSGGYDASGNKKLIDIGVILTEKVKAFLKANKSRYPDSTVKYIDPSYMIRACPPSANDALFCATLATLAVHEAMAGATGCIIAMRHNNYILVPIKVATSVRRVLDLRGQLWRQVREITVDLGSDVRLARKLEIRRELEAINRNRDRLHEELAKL

The nature of assay [13]: Validation screen for small molecules that induce genotoxicity in human embryonic kidney (HEK293T) cells expressing luciferase-tagged ELG1 (AID 493106). Note: 0% is about no effect. In outline: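 Cells were dispensed at 2,000 per well, then 23 nL compound or DMSO was pinned in. After 16 hr at 37 °C and 5% CO2, ONE-Glo reagent was added. Luciferase activity was measured following 30 min at room temperature.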

Assay [14] is described as follows: Nrf2 qHTS screen for inhibitors: Validation (AID 493153; active = well fitted inhibition curve with a large enough effect in the main read-out, with a control signal flat, not every such curve was filed as active). The note with it: viability change: measured here: cytotoxicity max response. In outline:
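A549 ARE_Fluc, 5% FBS OPTI-MEM; cpd titration, 18-24 h, 37°C/5% CO2. Read 1: CellTiter-Fluor (Ex 405/Em 525), cytotox. Read 2: luciferase lum, Nrf2 activity.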

Assay [15] in a line: qHTS for Inhibitors of Cell Surface uPA Generation: Validation Assay (AID 493164).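 Note: RAW 264.7 macrophage cells exposed to compound for 18 h; 0% is about no effect.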 In outline:
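ATP-Lite luminescence read-out: ATP remains high when uPA activity-dependent LF translocation into the cytoplasm is blocked. RAW 264.7 cells, 18 h compound exposure at 37 C; 7-point titration, 2.45 nM to 38.3 uM final.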

Assay [16] has as its target D(1A) dopamine receptor (Homo sapiens) (UniProt P21728). Kind of assay: HTS Assay for Allosteric Agonists of the Human D1 Dopamine Receptor: Primary Screen for Antagonists (AID 488983).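 Note: calcium flux response to an EC80 dopamine challenge measured with no-wash dye; % is set by controls: 0 for no effect and ±100 for the full control effect; nearly all actives have a fitted effect of over 65% in size.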 In a few lines: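 Kinetic fluorescence at 1 cycle/sec tracked intracellular calcium in force-coupled, tetracycline-inducible HEK293 T-REx D1 cells. Loss of response to an EC80 dopamine dose, given 180 s after compound, marked antagonists.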

Assay [17] deals with ATPase family AAA domain-containing protein 5 (Homo sapiens) (UniProt Q96QE3). The assay can be described thus: Validation screen for small molecules that inhibit ELG1-dependent DNA repair in human embryonic kidney (HEK293T) cells expressing luciferase-tagged ELG1 (AID 493107).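 Note: cells co-treated with the DNA-damaging agent 5-fluorouridine alongside compound; series mostly up to about 46 µM; % is set by controls: 0 for no effect and ±100 for the full control effect; inhibitors lower the ELG1-luciferase luminescence signal; nearly all actives have a fitted effect of over 70% in size.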 In outline:
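Cells are dispensed in 1536-well format, then 5-fluorouridine and compound are pinned in. After a 16 hr incubation at 37 °C and 5% CO2, ONE-Glo is added and luciferase measured on a CCD imager.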

In assay [18] the target is Flap endonuclease 1 (Homo sapiens) (UniProt P39748). The assay can be described thus: qHTS Validation Assay for the Inhibitors of Human Flap endonuclease 1 (FEN1) (AID 488816). Note: % is set by controls: 0 for no effect and ±100 for the full control effect. In outline:
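Enzyme reagent 10 nM; cpds pinned; 15 min RT preinc.; substrate 50 nM final; reads t=0 and 15 min; no-enzyme buffer wells as neg. control; normalized data, 4-parameter Hill fit.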

Assay [19] concerns the target M-phase phosphoprotein 8 (Homo sapiens) (UniProt Q99549). Kind of assay: qHTS Validation Assay for Inhibitors for MPP8 Chromodomain Interactions with Methylated Histone Tails (AID 488949).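 Note: AlphaScreen signal from MPP8 chromodomain bound to biotinylated H3K9me3 peptide; top concentration of the series differs between compounds; % is set by controls: 0 for no effect and ±100 for the full control effect; nearly all actives have a fitted effect of over 55% in size.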 In a few lines:
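AlphaScreen proximity signal from streptavidin donor and Ni-chelate acceptor beads (10 ug/mL each) reported binding of MPP8 to trimethyl-K9 H3(1-18) peptide, both at 50 nM. The complex formed 30 min before a 30 min compound exposure at room temperature, in PBS pH 7.4.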

Assay [20] addresses Chromobox protein homolog 1 (Homo sapiens) (UniProt P83916). The assay can be described thus: qHTS Validation Assay for Inhibitors of HP1-beta Chromodomain Interactions with Methylated Histone Tails (AID 488953). Note: nearly all actives have a fitted effect of over 50% in size. Note: potency is the fitted concentration of half-maximal effect. In outline:
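Disruption of preformed HP1-beta:H3K9me3 peptide complexes (both 50 nM, PBS pH 7.4 with 0.01% Tween-20) is measured by AlphaScreen after 30 min compound exposure at room temperature, using streptavidin donor and nickel chelate acceptor beads at 10 ug/mL final.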

Chain of Flap endonuclease 1 (Homo sapiens) (P39748 whole entry, looked up): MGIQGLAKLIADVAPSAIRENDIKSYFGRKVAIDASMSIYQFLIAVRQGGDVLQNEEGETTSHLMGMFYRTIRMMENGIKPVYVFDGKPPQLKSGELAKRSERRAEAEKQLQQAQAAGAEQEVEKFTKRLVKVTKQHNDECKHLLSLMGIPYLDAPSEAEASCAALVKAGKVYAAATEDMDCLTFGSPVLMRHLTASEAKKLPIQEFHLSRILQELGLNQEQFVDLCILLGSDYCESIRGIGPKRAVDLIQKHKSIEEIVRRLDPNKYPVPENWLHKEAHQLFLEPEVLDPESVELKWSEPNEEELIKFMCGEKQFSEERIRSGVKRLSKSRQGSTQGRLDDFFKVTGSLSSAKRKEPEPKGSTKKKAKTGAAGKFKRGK
Chain of Beta-2 adrenergic receptor (Homo sapiens) (P07550 whole entry, looked up): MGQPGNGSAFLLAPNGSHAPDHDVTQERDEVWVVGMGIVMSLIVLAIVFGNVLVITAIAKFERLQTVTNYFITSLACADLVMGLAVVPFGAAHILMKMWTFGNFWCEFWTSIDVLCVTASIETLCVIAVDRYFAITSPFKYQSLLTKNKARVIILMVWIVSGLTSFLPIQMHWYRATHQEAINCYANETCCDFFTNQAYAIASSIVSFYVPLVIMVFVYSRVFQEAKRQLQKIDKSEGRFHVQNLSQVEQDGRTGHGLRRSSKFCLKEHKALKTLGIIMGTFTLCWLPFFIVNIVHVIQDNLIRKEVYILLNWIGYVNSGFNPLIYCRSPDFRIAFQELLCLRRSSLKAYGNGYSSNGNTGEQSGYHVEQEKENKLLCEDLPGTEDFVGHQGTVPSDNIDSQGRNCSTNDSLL
Chain of Thioredoxin reductase 1, cytoplasmic (Rattus norvegicus) (O89049 whole entry, looked up): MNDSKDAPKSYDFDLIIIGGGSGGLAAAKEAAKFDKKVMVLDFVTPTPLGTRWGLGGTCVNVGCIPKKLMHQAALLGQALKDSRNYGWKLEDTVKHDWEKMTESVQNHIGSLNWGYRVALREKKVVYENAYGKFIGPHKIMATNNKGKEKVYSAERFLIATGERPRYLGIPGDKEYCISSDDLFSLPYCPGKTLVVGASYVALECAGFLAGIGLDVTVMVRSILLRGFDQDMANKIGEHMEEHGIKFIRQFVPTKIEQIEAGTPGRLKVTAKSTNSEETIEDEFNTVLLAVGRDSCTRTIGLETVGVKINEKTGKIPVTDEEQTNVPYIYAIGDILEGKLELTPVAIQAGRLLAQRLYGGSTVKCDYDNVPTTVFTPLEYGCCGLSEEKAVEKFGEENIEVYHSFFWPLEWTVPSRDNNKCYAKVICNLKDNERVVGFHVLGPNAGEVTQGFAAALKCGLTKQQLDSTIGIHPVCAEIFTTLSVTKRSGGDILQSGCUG
Chain of D(1A) dopamine receptor (Homo sapiens) (P21728 whole entry, looked up): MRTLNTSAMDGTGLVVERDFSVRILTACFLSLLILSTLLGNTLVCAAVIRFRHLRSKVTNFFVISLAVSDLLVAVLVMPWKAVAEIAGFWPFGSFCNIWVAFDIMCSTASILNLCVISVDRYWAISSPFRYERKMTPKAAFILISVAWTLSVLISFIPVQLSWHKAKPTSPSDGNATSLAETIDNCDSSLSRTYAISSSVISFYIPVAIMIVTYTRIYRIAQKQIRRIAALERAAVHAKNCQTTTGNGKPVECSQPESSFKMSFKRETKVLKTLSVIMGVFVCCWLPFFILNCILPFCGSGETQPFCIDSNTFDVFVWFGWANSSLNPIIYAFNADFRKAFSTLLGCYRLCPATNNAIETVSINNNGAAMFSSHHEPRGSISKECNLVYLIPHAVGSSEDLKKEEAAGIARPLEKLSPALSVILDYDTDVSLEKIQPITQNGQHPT
Chain of M-phase phosphoprotein 8 (Homo sapiens) (Q99549 whole entry, looked up): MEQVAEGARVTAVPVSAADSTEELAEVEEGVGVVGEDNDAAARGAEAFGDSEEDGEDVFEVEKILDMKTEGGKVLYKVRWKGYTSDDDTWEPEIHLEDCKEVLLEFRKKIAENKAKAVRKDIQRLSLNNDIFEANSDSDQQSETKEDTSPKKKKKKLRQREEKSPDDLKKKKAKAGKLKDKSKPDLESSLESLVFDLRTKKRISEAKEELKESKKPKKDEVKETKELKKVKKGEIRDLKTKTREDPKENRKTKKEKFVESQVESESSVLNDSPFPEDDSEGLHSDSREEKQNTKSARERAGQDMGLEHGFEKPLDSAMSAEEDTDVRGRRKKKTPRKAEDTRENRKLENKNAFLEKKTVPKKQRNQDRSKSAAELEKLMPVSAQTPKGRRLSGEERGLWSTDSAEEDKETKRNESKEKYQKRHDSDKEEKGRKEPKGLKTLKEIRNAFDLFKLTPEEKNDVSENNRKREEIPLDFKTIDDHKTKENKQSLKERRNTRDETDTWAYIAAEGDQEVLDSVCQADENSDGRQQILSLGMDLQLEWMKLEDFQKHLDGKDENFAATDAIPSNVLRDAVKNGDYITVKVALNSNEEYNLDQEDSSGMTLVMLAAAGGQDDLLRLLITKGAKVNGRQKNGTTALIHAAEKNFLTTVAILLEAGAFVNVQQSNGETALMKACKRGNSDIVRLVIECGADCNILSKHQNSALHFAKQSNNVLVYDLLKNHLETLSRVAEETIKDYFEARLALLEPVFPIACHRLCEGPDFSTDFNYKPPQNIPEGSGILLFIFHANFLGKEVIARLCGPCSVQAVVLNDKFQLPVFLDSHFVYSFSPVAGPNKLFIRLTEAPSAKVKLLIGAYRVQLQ
Chain of Methanococcus maripaludis chaperonin (MmCpn) (Q6LX38 1-543): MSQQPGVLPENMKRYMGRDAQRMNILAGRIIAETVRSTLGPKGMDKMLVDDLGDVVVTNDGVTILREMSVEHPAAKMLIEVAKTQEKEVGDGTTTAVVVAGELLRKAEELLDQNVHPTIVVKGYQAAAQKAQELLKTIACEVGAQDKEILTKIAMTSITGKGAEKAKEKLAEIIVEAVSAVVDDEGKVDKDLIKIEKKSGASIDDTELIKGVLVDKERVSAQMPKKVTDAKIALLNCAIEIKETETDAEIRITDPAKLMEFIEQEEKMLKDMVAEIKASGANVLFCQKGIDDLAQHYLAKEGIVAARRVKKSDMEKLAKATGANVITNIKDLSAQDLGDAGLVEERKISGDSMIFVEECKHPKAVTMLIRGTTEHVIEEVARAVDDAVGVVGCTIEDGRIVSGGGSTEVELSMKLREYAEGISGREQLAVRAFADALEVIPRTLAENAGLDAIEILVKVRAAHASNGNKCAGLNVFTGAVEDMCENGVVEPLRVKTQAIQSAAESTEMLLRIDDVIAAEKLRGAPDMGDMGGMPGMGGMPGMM
Chain of Transient receptor potential cation channel subfamily V member 1 (Homo sapiens) (Q8NER1 whole entry, looked up): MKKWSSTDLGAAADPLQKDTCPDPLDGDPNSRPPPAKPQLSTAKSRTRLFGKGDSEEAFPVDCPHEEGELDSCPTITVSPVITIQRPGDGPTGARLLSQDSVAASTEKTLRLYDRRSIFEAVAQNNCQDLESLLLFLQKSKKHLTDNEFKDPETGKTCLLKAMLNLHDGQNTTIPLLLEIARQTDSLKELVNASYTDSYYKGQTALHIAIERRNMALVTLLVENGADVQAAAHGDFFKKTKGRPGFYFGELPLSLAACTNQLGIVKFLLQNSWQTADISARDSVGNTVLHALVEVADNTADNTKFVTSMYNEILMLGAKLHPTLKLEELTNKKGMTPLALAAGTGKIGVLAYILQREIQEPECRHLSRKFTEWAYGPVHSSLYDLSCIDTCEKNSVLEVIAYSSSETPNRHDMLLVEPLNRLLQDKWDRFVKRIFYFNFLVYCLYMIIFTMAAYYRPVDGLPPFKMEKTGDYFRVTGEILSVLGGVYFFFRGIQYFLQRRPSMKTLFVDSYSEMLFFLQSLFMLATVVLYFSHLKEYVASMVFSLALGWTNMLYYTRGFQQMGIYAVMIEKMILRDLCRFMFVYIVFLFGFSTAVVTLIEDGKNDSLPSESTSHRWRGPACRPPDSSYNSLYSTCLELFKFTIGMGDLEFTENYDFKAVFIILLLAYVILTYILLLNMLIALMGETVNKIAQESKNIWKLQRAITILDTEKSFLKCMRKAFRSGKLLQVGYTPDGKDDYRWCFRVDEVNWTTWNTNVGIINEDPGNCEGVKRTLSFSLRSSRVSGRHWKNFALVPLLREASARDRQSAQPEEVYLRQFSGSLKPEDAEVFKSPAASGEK
Chain of Chromobox protein homolog 1 (Homo sapiens) (P83916 whole entry, looked up): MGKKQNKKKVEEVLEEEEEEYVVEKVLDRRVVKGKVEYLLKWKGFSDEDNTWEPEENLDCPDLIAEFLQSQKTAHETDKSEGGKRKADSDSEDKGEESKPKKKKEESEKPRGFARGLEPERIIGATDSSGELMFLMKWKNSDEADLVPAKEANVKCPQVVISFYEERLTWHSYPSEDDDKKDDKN

As to `CC(C)(C)c1ccc(C(O)CCCN2CCC(C(O)(c3ccccc3)c3ccccc3)CC2)cc1` (centres undefined), the compound was called inactive in assay [1], in assay [2], in assay [3], in assay [5], in assay [8] and in assay [9]. Also, the result in [10], in assay [11], in assay [12], in assay [14] and in assay [15] was inactive. The Potency entry in [4], in [6], in assay [7] and in [13] was “inactive” in each case. In addition, in assay [14], the viability change is -16.1%.
In the case of `CC(C)NCC(O)COc1cccc2[nH]ccc12` (centres undefined), the outcome in [1], in [2], in [5], in assay [8], in [9] and in assay [10] was inactive. The result in assay [11], in assay [17], in assay [14] and in assay [15] was inactive. In addition, the Potency result in assay [4], in assay [6], in [7], in assay [16] and in assay [13] was “inactive” in each case. Moreover, in assay [14], the viability change is 3.18%.
In the case of `Clc1ccc(C(c2ccc(Cl)cc2)n2cc[n+](CC(OCc3ccc(Cl)cc3Cl)c3ccc(Cl)cc3Cl)c2)cc1` (centres undefined), the compound was classed as inactive in assay [1], in assay [2], in [8], in [10], in [11] and in [15]. Further, the Potency result in assay [6], in [7] and in [16] was “inactive” each time.
For `CC1(C)CCC2=C(O1)c1ccccc1C(=O)C2=O`, the outcome in assay [2], in assay [18], in assay [8], in assay [9], in [10] and in assay [11] was inactive. The outcome in assay [15] was inactive. Moreover, in assay [6], the Potency was 18.9 µM (active). Besides, the Potency entry in [19], in assay [16] and in assay [13] was “inactive” throughout.
`O=C(O)c1c(Cl)c(Cl)c(Cl)c(Cl)c1-c1c2cc(I)c(=O)c(I)c-2oc2c(I)c(O)c(I)cc12`: the call in [12] was inactive.
`COc1ccccc1N1CCN(CCCNc2cc(=O)n(C)c(=O)n2C)CC1`: the call in assay [1], in assay [2], in [5], in [18], in assay [8] and in assay [9] was inactive. Further, the call in [10], in assay [11], in assay [12], in assay [17], in assay [14] and in assay [15] was inactive. Moreover, the Potency result in [6], in assay [19], in [20], in assay [16] and in [13] was “inactive” throughout. Also, the viability change in [14] was -8.38%.
For the compound `CCOC(=O)O[C@]1(C(=O)OCCl)CC[C@@H]2[C@H]3CCC4=CC(=O)C=C[C@]4(C)[C@@H]3[C@@H](O)C[C@@]21C`, the compound was called inactive in assay [12].
For the compound `Cc1cnc(C(=O)O)c[n+]1[O-]`, the compound was called inactive in assay [12].
With `CC1(C)O[C@H]2C[C@@H]3[C@H]4CCC5=CC(=O)C=C[C@]5(C)[C@@]4(F)[C@@H](O)C[C@]3(C)[C@]2(C(=O)CO)O1`, the compound was classed as inactive in assay [12].
On to `CC1=C(/C=C/C(C)=C/C=C/C(C)=C/C(=O)Nc2ccc(O)cc2)C(C)(C)CCC1`, for which the result in assay [2], in assay [3], in assay [18], in [8], in [10] and in assay [12] was inactive. The compound was classed as inactive in assay [15]. The Potency result in assay [19] and in [13] was “inactive” throughout. Moreover, in [20], the Potency was 39.8 µM (active).
